The values below come from PubChem BioAssay AID1438 (Sanford-Burnham Center for Chemical Genomics, 2008).

Structures are written as SMILES. Among all 2,200 compounds or so, about 45 (2%) were called active. The rule behind the calls is not given here. Not all results are given here. Potency and affinity values are given separately.

In this experiment the target is Runt-related transcription factor 1 (Homo sapiens) + Core-binding factor subunit beta (Homo sapiens) (UniProt Q01196+Q13951). Nature of the experiment: inhibitors of RUNX1 Runt–CBFb-SMMHC binding, biochemical, TR-FRET (AID 1438). Particulars: TR-FRET Runt domain–CBFb-SMMHC binding, at 20 µM, stronger effect = higher value. In general terms: In TR-FRET formats the signal depends on donor and acceptor labels being close together.
Chain of Runt-related transcription factor 1 (Homo sapiens) + Core-binding factor subunit beta (Homo sapiens) (Q01196 whole entry, looked up, the tested form may be a part): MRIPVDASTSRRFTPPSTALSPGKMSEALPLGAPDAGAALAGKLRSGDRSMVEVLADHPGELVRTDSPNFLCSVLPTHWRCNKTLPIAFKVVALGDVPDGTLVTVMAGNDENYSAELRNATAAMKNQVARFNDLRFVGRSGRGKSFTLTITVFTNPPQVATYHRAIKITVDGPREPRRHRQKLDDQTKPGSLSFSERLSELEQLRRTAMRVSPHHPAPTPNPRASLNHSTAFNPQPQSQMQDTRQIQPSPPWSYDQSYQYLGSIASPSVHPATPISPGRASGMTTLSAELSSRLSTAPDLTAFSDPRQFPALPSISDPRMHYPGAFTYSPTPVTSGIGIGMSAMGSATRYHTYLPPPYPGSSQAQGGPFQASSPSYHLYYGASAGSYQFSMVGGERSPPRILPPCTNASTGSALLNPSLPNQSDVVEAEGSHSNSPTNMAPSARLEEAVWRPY
Chain of Runt-related transcription factor 1 (Homo sapiens) + Core-binding factor subunit beta (Homo sapiens) (Q13951 whole entry, looked up, the tested form may be a part): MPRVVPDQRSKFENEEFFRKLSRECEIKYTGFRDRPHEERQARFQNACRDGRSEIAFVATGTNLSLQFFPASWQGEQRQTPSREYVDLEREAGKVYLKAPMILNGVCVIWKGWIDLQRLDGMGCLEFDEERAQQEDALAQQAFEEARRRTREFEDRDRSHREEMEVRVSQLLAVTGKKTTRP
The inhibition is the relative decrease from the control value, in per cent. `O=C(Cc1nc2ccccc2s1)c1ccc(O)cc1O`: the inhibition was 15.1% (inactive).
The result for `CCCn1c(C)nc2c(c1=O)c1nc3ccccc3nc1n2CCC1=CCCCC1` reads 36.3% (inactive).
The result for `C=CCNc1sc(C(=O)c2cccs2)c(N)c1C#N` reads -0.1% (inactive).
As to `CNC(=O)c1cc2c(ccc3ccccc32)oc1=N`, the inhibition is 2.9% (inactive).
The figure for `COc1cc(/C=C/C(=O)OCC(=O)Nc2ccccc2Sc2ccc(Cl)cc2)ccc1O` is 1.1% (inactive); for `COCCN1C=C(C(=O)OC)C(c2ccccc2C(F)(F)F)C(C(=O)OC)=C1` it is 44% (inactive); for `CSc1nc(NCC(C)C)c2c3c(sc2n1)CN(C)CC3` it is 37.7% (inactive).
As to `N=c1c(C(=O)NCc2ccco2)cc2c(=O)n3ccccc3nc2n1Cc1ccccc1`, the inhibition was 65% (active).
Consider `CCn1c(=N)c(S(=O)(=O)c2ccccc2)cc2c(=O)n3ccccc3nc21`, for which the inhibition is -19.8% (inactive).
The figure for `O=C(O)c1cc2ccc3ccccc3c2oc1=O` is 34.5% (inactive); for `O=c1[nH]c2ccccc2nc1/C=C/c1ccccc1` it is -5.7% (inactive).
As for `CCOC(=O)c1cc2c(=O)n3ccccc3nc2n(Cc2ccccc2)c1=N`, the inhibition was 41.8% (inactive).
The result for `CCc1nnc(NS(=O)(=O)c2ccc(N/C=C/C(=O)c3ccc(OC)cc3)cc2)s1` reads -1.7% (inactive); that for `CCOc1ccc(-n2c(N)c(C(=O)NCc3ccco3)c3nc4ccccc4nc32)cc1`, 43.5% (inactive).
`Cc1ccccc1OCCn1cc(/C=C(\C#N)C(=O)NCc2ccco2)c2ccccc21`: the inhibition was 20.8% (inactive).
The result for `O=C(CCC(=O)N/N=C/c1cc(Cl)cc(Cl)c1O)NCc1ccccc1` reads -4.9% (inactive); that for `O=C1CCCC2=C1C(c1ccc(Br)cc1)c1c([nH]c(=S)[nH]c1=O)N2` (centres undefined), 42.6% (inactive); that for `Oc1c(C=NCc2ccccc2)sc2ccccc12`, -12.8% (inactive).
As to `CCOC(=O)c1cc2ccc(OC)cc2oc1=O`, the inhibition was -9.7% (inactive).
Take `COc1ccc2nc(Nc3sc4c(c3C(N)=O)CCCC4)sc2c1`: the inhibition is 45.1% (inactive).
As to `CC(C)OCCCn1c(=N)c(C(N)=S)cc2c(=O)n3ccccc3nc21`, the inhibition was 49.7% (inactive).
On to `c1cc2c(cc1-c1csc(NNC3=NCCCCC3)n1)OCCO2`, for which the inhibition is -4.3% (inactive).
Take `CC(=O)Nc1nc2n(n1)C(c1ccc(Cl)cc1)C=C(C)N2` (centres undefined): the inhibition is 45.7% (inactive).
Take `CCOC(=O)C1=C(CSc2nc3c(cc2C#N)CN(C)CC3)OC(N)=C(C#N)C1c1ccc(F)cc1` (centres undefined): the inhibition was 22.5% (inactive).
With `COc1cccc(C(=O)Nc2nc3c(s2)CN(C)CC3)c1`, the inhibition was -21% (inactive).
Turning to `CCN(CC)c1ccc2cc(C(=O)Nc3cccnc3N3CCOCC3)c(=O)oc2c1`, the inhibition was -26.6% (inactive).
In the case of `CNS(=O)(=O)c1ccc2nc(NC(=O)c3ccc(N4C(=O)CCC4=O)cc3)sc2c1`, the inhibition was -3.6% (inactive).
The result for `Cc1ccc(CNC(=O)c2cc3c(=O)n4ccccc4nc3n(CC3CCCO3)c2=N)cc1` (centres undefined) reads 36.3% (inactive); that for `CCn1nc(NC(=O)C2CCCO2)c2cc3cccc(C)c3nc21` (centres undefined), 2.1% (inactive); that for `CC(=O)N(C)/C=C1\Sc2ccccc2C1=O`, 6.4% (inactive).
For `Cc1cccn2c(=O)c(/C=C(\C#N)C(=O)NC3CCS(=O)(=O)C3)c(N3CC(C)OC(C)C3)nc12` (centres undefined), the inhibition was -39.6% (inactive).
As for `COCCCn1c(=O)/c(=C\c2ccc(OC(F)F)c(OC)c2)s/c1=C(/C#N)C(=O)NCCOC`, the inhibition was -12.1% (inactive).
As for `COP(=O)(CC(=O)c1ccccc1)CC(=O)c1ccccc1`, the inhibition is -7.7% (inactive).
As to `O=c1c2ccccc2sn1-c1nccs1`, the inhibition was -7% (inactive).
As for `c1ccn2c(c1)nc1c2nc2ccccn21`, the inhibition was 8.5% (inactive).
As to `CCN1/C(=C/C(=O)c2ccco2)Sc2ccccc21`, the inhibition is 15.1% (inactive).
As to `CCC(C)n1c(=N)c(C#N)cc2c(=O)n3cccc(C)c3nc21` (centres undefined), the inhibition is -18.9% (inactive).
For the molecule `CCOC(=O)c1cc2c(=O)n3ccccc3nc2n(CCCOC)c1=NC(=O)c1ccncc1`, the inhibition was 2.5% (inactive).
Consider `CC(=O)N=c1c(C#N)cc2c(=O)n3ccccc3nc2n1Cc1ccccc1`, for which the inhibition is 47.4% (inactive).
On to `Cc1cccn2c(=O)c(/C=C(\C#N)C(N)=O)c(Oc3ccccc3)nc12`, for which the inhibition was -15.3% (inactive).
In the case of `COCCCNC(=S)NCCNc1nc2c(C)c(C)ccc2cc1C#N`, the inhibition is -1.9% (inactive).
With `Cn1c(=N)c(S(=O)(=O)c2ccc(F)cc2)cc2c(=O)n3ccccc3nc21`, the inhibition is 47.6% (inactive).
`COc1nc(N)c(S(=O)(=O)c2ccccc2)cc1C#N`: the inhibition is 8.9% (inactive).
The result for `Cc1cccn2c(=O)c3cc(C(N)=S)c(=N)n(CCCN4CCOCC4)c3nc12` reads -11.3% (inactive); that for `Cc1ccc(C)c(OCCn2cc(/C=C(\C#N)C(=O)NCc3ccco3)c3ccccc32)c1`, 17.3% (inactive).
For `O=c1cc(-c2ccc(O)cc2)oc2cc(O)c(C3OC(CO)C(O)C(O)C3O)c(O)c12` (centres undefined), the inhibition was -6.5% (inactive).
Take `CC(C)N1CCc2c(sc(NC(=S)NC(=O)c3ccccc3)c2C#N)C1`: the inhibition was 21.2% (inactive).
`c1ccc(-c2onc3cc4c(cc23)OCCO4)cc1`: the inhibition is 17.4% (inactive).
In the case of `Cc1c2c(n3c(nc4ccccc43)c1C#N)N(CCCN(C)C)CC2`, the inhibition is -5.5% (inactive).
Consider `CCOC(=O)c1sc(-c2ccc(Cl)cc2)nc1O`, for which the inhibition is -7.6% (inactive).
`CCOC(=O)CCc1c(C)c(C#N)c2nc3ccccc3n2c1-n1ccnc1`: the inhibition was -4% (inactive).
With `COc1cc(/C=C(\C#N)C(=O)Nc2cccc3ncccc23)cc(OC)c1OC`, the inhibition was 18.6% (inactive).
In the case of `CCc1nnc(NC(=O)c2sc3nc4c(cc3c2N)CCCCCC4)s1`, the inhibition is 38.3% (inactive).
The figure for `CCOC(=O)C1=C(Cc2ccc(C)cc2)C(=O)c2ccccc2C1=O` is 45.1% (inactive); for `CSc1nc(NCCCO)c2c3c(sc2n1)CN(C)CC3` it is -10.5% (inactive).
With `O=C1C=CC(=O)N1c1cccc(-c2ccccc2)c1`, the inhibition is -6.3% (inactive).
The figure for `O=C(Cc1c2ccccc2nc2ccccc12)c1ccccc1` is 48.7% (inactive); for `Cc1ccc(C(=O)c2sc3nc4c(cc3c2N)CCC4)cc1` it is 13.7% (inactive); for `c1ccc(-c2nc(N3CCCCC3)nc3ccccc23)cc1` it is 25.8% (inactive).
In the case of `Cc1cccn2c(=O)c3cc(C(=O)NCc4ccco4)c(=N)n(C(C)C)c3nc12`, the inhibition was 32.5% (inactive).
For the molecule `N#Cc1c(N)n(-c2cccc(C(=O)O)c2)c2nc3ccccc3nc12`, the inhibition was -8.2% (inactive).
Take `Cc1cccn2c(=O)c3cc(C(=O)NCC4CCCO4)c(=N)n(CCN4CCOCC4)c3nc12` (centres undefined): the inhibition is 11.3% (inactive).
`CCOC(=O)c1cc2c(ccc3ccccc32)oc1=O`: the inhibition is -0.5% (inactive).
Consider `COc1ccc(CNC(=O)c2cc3c(=O)n4ccccc4nc3n(Cc3cccnc3)c2=N)cc1`, for which the inhibition is 29.1% (inactive).
For `COc1ccc(OC)c(N=c2ssnc2Cl)c1`, the inhibition is -11.1% (inactive).
`O=C(O)c1c2c(nc3ccccc13)/C(=C/c1ccc(O)cc1)CC2`: the inhibition is -6.6% (inactive).
On to `COc1ccccc1-n1c(SCc2cc(=O)oc3cc(O)ccc23)nc2ccccc2c1=O`, for which the inhibition is 29.8% (inactive).
For the molecule `CC(=O)Nc1sc2c(c1C(N)=O)CCN(Cc1ccccc1)C2`, the inhibition is -0.2% (inactive).
For the molecule `C=CCNC(=O)/C(C#N)=C/c1c(N(Cc2ccccc2)Cc2ccccc2)nc2ccccn2c1=O`, the inhibition is 19.2% (inactive).
As for `COc1ccc(N2C3=C(C(=O)CC(C)(C)C3)C(c3ccccc3OC)C3=C2CC(C)(C)CC3=O)cc1`, the inhibition is 2.8% (inactive).
For `COc1cc(/C=N/N2CCN(C3c4ccccc4-c4ccccc43)CC2)cc(OC)c1O`, the inhibition was 33.8% (inactive).
Consider `CCCn1c(=N)c(C(=O)NC2CCCC2)cc2c(=O)n3cccc(C)c3nc21`, for which the inhibition was 2.5% (inactive).
With `N#Cc1c(NC(=S)NC(=O)c2ccccc2)sc2c1CCN(CCc1ccccc1)C2`, the inhibition was 52% (active).
Consider `CC1=CC(c2ccc(Cl)cc2)n2nc(NC(=O)CCC(=O)O)nc2N1` (centres undefined), for which the inhibition was -7.4% (inactive).
The result for `CCCn1c(=N)c(S(=O)(=O)c2ccccc2)cc2c(=O)n3ccccc3nc21` reads -6.9% (inactive); that for `Nc1ccc2c(C(F)(F)F)cc(=O)oc2c1`, 18.1% (inactive); that for `CCCOc1c(Br)cc(C2C3=C(CCCC3=O)N(CC)C3=C2C(=O)CCC3)cc1OC`, -13.6% (inactive).
In the case of `CCOC(=O)C1=C(CSc2nc3c(cc2C#N)CN(C)CC3)OC(N)=C(C#N)C1c1ccccc1` (centres undefined), the inhibition was 29.2% (inactive).
With `CCCN1CCc2c(sc(NC(=S)NC(=O)c3ccccc3)c2C#N)C1`, the inhibition is -14.1% (inactive).
`CCCOc1c(Br)cc(C2C3=C(CCCC3=O)N(C)C3=C2C(=O)CCC3)cc1OC`: the inhibition is 41.4% (inactive).
As for `CCOC(=O)c1cc2c(=O)n3cccc(C)c3nc2n(CC(C)C)c1=NC(=O)c1ccco1`, the inhibition is -5.3% (inactive).
In the case of `CCN1C2=C(C(=O)CCC2)C(c2ccc(O)c(Br)c2)C2=C1CCCC2=O`, the inhibition is 19.7% (inactive).
`CCN1CCc2nc(SCC(=O)Nc3ccc(OC)cc3)c(C#N)cc2C1`: the inhibition was 20.7% (inactive).
The figure for `CCn1c(O)c(C=Nc2ccccc2)sc1=S` is -3.7% (inactive).
On to `Cc1c(O)ccc2c3c(c(=O)oc12)CCC(C)C3` (centres undefined), for which the inhibition was 19.7% (inactive).
Consider `Cc1cccc2cc(C#N)c(NCCNS(=O)(=O)c3ccccc3)nc12`, for which the inhibition is -12.6% (inactive).
As to `COc1ccc(OCCn2cc(/C=C(\C#N)C(=O)NCc3ccco3)c3ccccc32)cc1`, the inhibition is -10.8% (inactive).
As for `COC(=O)C1C(O)CCC2CN3CCc4c([nH]c5ccccc45)C3CC21` (centres undefined), the inhibition was -11.7% (inactive).
As for `CCOC(=O)c1cc(C(=O)OCC)c2ccccn2c1=O`, the inhibition is 25.7% (inactive).
The figure for `CCc1ccc(S(=O)(=O)Nc2ccc(-c3nc4cccnc4s3)cc2)s1` is 44% (inactive); for `CCOC(=O)c1cc2c(=O)n3ccccc3nc2n(CC2CCCO2)c1=NC(=O)/C=C/c1ccccc1` (centres undefined) it is 3.6% (inactive).
`O=c1oc2ccc3ccccc3c2cc1-c1nnc(-c2cccs2)o1`: the inhibition was 29.8% (inactive).
For `CCOC(=O)c1c(NC(=O)CSc2ncccn2)sc2c1CCN(Cc1ccccc1)C2`, the inhibition was -5.3% (inactive).
Turning to `CC1=CC(c2ccccc2)n2nc(NS(=O)(=O)c3ccc(C)cc3)nc2N1` (centres undefined), the inhibition was 49.9% (inactive).
